# About 83,000 compounds went through this panel and 20% of them were active in at least one assay; those are over-represented in the sample as a whole.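 Values shown are percent growth following 48 h exposure of cells in 96-well plates to a single concentration of compound; below 10 was considered active.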 A number with no mark means an inactive call. Calls of active or inactive are those of the source.
# Tests used:
# Assay in all cases: NCI-60 one-dose screen, 48 h (100 = growth as untreated, 0 = no growth, -100 = all killed)
# Conditions in all cases: 10 µM unless noted
# NCI-H23 lung = system: NCI-H23 lung
# NCI-H226 lung = system: NCI-H226 lung
# NCI-H322M lung = system: NCI-H322M lung
# HOP-62 NSCLC = system: HOP-62 NSCLC
# NCI-H460 lung = system: NCI-H460 lung
# NCI-H522 lung = system: NCI-H522 lung
# A549/ATCC NSCLC = system: A549/ATCC NSCLC
# 786-0 renal = system: 786-0 renal
# COLO 205 colon = system: COLO 205 colon
# DU-145 prostate = system: DU-145 prostate
# K-562 leukemia = system: K-562 leukemia
# MALME-3M melanoma = system: MALME-3M melanoma
# MDA-MB-231 breast = system: MDA-MB-231 breast
# RXF 393 renal = system: RXF 393 renal
# SF-268 CNS = system: SF-268 CNS
# SF-295 CNS = system: SF-295 CNS
# SF-539 CNS = system: SF-539 CNS
# UACC-257 melanoma = system: UACC-257 melanoma
# M14 melanoma = system: M14 melanoma
SMILES,growth (NCI-H23 lung),growth (NCI-H226 lung),growth (NCI-H322M lung),growth (HOP-62 NSCLC),growth (NCI-H460 lung),growth (NCI-H522 lung),growth (A549/ATCC NSCLC),growth (786-0 renal),growth (COLO 205 colon),growth (DU-145 prostate),growth (K-562 leukemia),growth (MALME-3M melanoma),growth (MDA-MB-231 breast),growth (RXF 393 renal),growth (SF-268 CNS) [%],growth (SF-295 CNS),growth (SF-539 CNS),growth (UACC-257 melanoma),growth (M14 melanoma)
CC(=O)O[C@@H]1CC2C(C)(C)CCCC2(C)C2=C1C(=O)C(C(C)C)=CC2=O (some centres undefined),8.94% (active),-78% (active),-19.1% (active),-25.6% (active),-8.52% (active),-27.1% (active),-35% (active),16%,-50.8% (active),-19.2% (active),6.8% (active),-12.8% (active),-15% (active),-57.8% (active),27.1,-34.1% (active),-39.3% (active),-52% (active),-60.9% (active)
O=C(O)c1ccccc1Oc1cc(-c2ccco2)nc(OCCN2CCOCC2)n1,106%,97%,94.6%,99.9%,116%,92.1%,106%,96.5%,103%,113%,107%,98.3%,98.8%,115%,114,102%,108%,108%,99.1%
COc1cc(Nc2ncccc2/C=C/C(=O)c2cc(OC)c(OC)c(OC)c2)cc(OC)c1OC,81.7%,82.9%,102%,92.7%,79.7%,87.8%,68.8%,91.7%,75.2%,80.6%,45.5%,103%,93.3%,86%,83.3,84.2%,78.9%,67%,86.7%
COc1ccc(C2=NNC(c3ccc(Oc4nc5c(c(=O)n(C)c(=O)n5C)n4C)c(OC)c3)C2)cc1 (centres undefined),103%,89.7%,102%,101%,95%,84.4%,90.5%,98.7%,127%,109%,112%,103%,93.3%,87.5%,93.4,88.9%,97.8%,97.8%,96.9%
C/C(=N\NC(=O)CSc1nc2ccccc2c(=O)n1CCc1ccc(S(N)(=O)=O)cc1)c1ccc(Br)cc1,60.4%,95.2%,97.2%,77.4%,30.8%,62.5%,47.3%,49.8%,93.6%,99%,54.3%,54.4%,36.9%,99.1%,99.4,89.9%,83.1%,83.3%,70.3%
C=C1C(=O)O[C@H]2[C@H]1CC/C(COC(=O)NCc1ccc(Cn3c(=O)sn(CCCl)c3=O)cc1)=C\CC[C@@]1(C)O[C@@H]21,103%,79.8%,95.1%,75.3%,97.8%,-68% (active),86%,32.4%,-48.1% (active),36.9%,-13% (active),-28.3% (active),73.5%,5.98% (active),85.2,107%,83.1%,49.8%,29.5%
O=C(Nc1ccc(Br)cc1)Nc1cccc(Br)c1,18.4%,53.1%,55.4%,56.6%,12.2%,-28.5% (active),32.1%,68.6%,28.1%,30.7%,4.34% (active),60.2%,66.6%,105%,69,28.1%,76.6%,36.3%,24.1%
CC(CN1CCN(CC(C)Nc2ccnc3cc(Cl)ccc23)CC1)Nc1ccnc2cc(Cl)ccc12 (centres undefined),62.3%,26.6%,20.7%,-18.4% (active),-30.4% (active),-29.4% (active),15.7%,-9.83% (active),-85% (active),30%,-21.9% (active),-55.5% (active),-19% (active),-69.4% (active),16.7,-48.2% (active),-82.4% (active),-61.4% (active),-88% (active)
COc1ccc(Nc2nc(N)nc3c(=O)[nH]ccc23)cc1,85.8%,105%,103%,111%,107%,99.5%,104%,106%,118%,114%,69%,150%,110%,133%,106,106%,104%,131%,108%
COc1ccc(-c2cc(C(=O)Nc3ccc(Br)cc3)nc3[nH]c(=O)sc23)cc1,23.6%,63.4%,46.8%,72.7%,28.8%,-9.13% (active),20.3%,57.2%,42.3%,54.9%,27%,25%,84.8%,65.1%,51.6,53.2%,43.6%,16.4%,44.4%
Oc1ccc(-c2nc3ccccc3s2)cc1CN(Cc1ccccn1)Cc1ccccn1,17.5%,5.38% (active),9.63% (active),10.9%,2.66% (active),-7.33% (active),2.38% (active),-3.75% (active),16%,24.2%,11.8%,8.24% (active),25.3%,40.5%,17.7,13.5%,3.91% (active),-0.146% (active),-29.7% (active)
Cc1[nH]c2ccccc2c1C1=CC(=O)C=CC1=O,92.8%,94.2%,120%,94.7%,111%,-24.4% (active),93.2%,84.3%,55.7%,103%,33.4%,123%,87.7%,115%,83.7,127%,79.1%,91.6%,79.4%
Cn1cnc([N+](=O)[O-])c1S(=O)(=O)Oc1cccc2ccccc12,85.5%,88.1%,104%,84.6%,106%,-84.3% (active),98.4%,62.7%,-89.7% (active),43.1%,3.91% (active),-39.9% (active),76.3%,19.6%,83.7,102%,52.8%,71%,-62.9% (active)
CS(=O)(=O)c1ccc(C(=O)N2N=C(c3ccccc3)CC2c2ccc3c(c2)OCO3)cc1 (centres undefined),101%,88.7%,99.6%,83.1%,98.5%,87.2%,80.2%,90.8%,81.4%,97.4%,59.9%,104%,96.2%,98.4%,95.2,100%,103%,79.2%,95.7%
COCc1nc(NS(=O)(=O)c2ccc(N)cc2)nc(C)c1Br,97.1%,98.2%,99%,91%,106%,76.7%,94%,100%,108%,116%,98%,94.6%,106%,101%,109,93.6%,100%,104%,101%
COc1ccc(CC2c3cc(OC)c(OC)cc3CC[N+]2(C)CCC(=O)OCCCCCOC(=O)CC[N+]2(C)CCc3cc(OC)c(OC)cc3C2Cc2ccc(OC)c(OC)c2)cc1OC (centres undefined),93.4%,76.3%,90.9%,100%,100%,86.1%,101%,103%,112%,99.8%,111%,99.6%,92.2%,91.5%,87.6,93.5%,100%,100%,88.5%
O=C1/C=C/[C@@H](O)[C@@H]2C[C@@H](O)C[C@H]2/C=C/CCC[C@H]([C@@H](O)CO)O1,93%,106%,91.9%,108%,115%,92.8%,96.1%,50.3%,94.3%,135%,95.2%,64.4%,91.6%,24.9%,60.8,87.7%,74.3%,69.3%,68.8%
Oc1c(C(Nc2ccccc2Br)c2ccccc2)ccc2cccnc12 (centres undefined),22.2%,35%,24.5%,19.6%,5.78% (active),-1.78% (active),22.6%,6.91% (active),32.4%,28.8%,11.4%,28.1%,37.7%,37.6%,18.5,13.6%,19.9%,14.5%,-14.2% (active)
CN1C(=O)C(C(=O)/C=C/c2ccccc2C(=O)O)C(=O)N(C)C1=O,95.1%,99.5%,99.1%,91.3%,104%,90.5%,97.4%,94.7%,114%,111%,90.1%,103%,109%,118%,100,98.4%,104%,93.3%,99%
Cc1nn(-c2cccc(Cl)c2)c(C)c1N=Nc1ccc(Br)cc1,96.9%,101%,102%,86.9%,103%,68.6%,66.1%,89.7%,102%,101%,89.2%,95.1%,93.1%,110%,96.5,91.8%,90.7%,53.2%,95.6%
Cc1ccccc1C1CC(=O)c2ccccc2C1C (centres undefined),100%,103%,114%,104%,108%,97.1%,89.9%,102%,104%,109%,97.3%,125%,105%,109%,101,96.3%,93%,103%,90.6%
